Data taken from PubChem BioAssay AID1159580 (chemical genetic matrix, 2015).
The whole screen tested about 5,500 compounds, of which about 2,000 (36%) were called active. Roughly 18% stayed inconclusive and do not appear here. The list shows a part of the results. A number with no mark means an inactive call. Cut-off read from the data, not from the text of the source: active = normalized growth mostly below about 0.91 (no sharp cut-off); inconclusive = no clear call, values can overlap the other calls; inactive = mostly above about 0.92.

Experiment: chemical genetic growth profiling, strain panel (AID 1159580);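 note: tested at 20 µM; growth read once vehicle control cultures reached saturation at 30 °C; 1 = growth at the plate median or of vehicle wells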
Details: S. cerevisiae deletion strains, growth OD

CC1(C)C=CC(=O)[C@@]2(C)C1CC(=O)[C@]1(C)C2CC[C@@]2(C)[C@H](c3ccoc3)OC(=O)C3OC321 (stereo partly drawn)
normalized growth (locus YAL021C, strain ccr4, stronger effect = lower value): 0.977
normalized growth (locus YAL026C, strain drs2, stronger effect = lower value): 1
normalized growth (locus YAL030W, strain snc1, stronger effect = lower value): 0.995
normalized growth (locus YBL061C, strain skt5, stronger effect = lower value): 0.998
normalized growth (locus YBR009C, strain hhf1, stronger effect = lower value): 0.984
normalized growth (locus YBR021W, strain FUR4, stronger effect = lower value): 1
normalized growth (locus YBR023C, strain chs3, stronger effect = lower value): 0.983
normalized growth (locus YBR171W, strain sec66, stronger effect = lower value): 1.01
normalized growth (locus YBR229C, strain ROT2, stronger effect = lower value): 0.944
normalized growth (locus YBR231C, strain swc5, stronger effect = lower value): 1
normalized growth (locus YBR279W, strain paf1, stronger effect = lower value): 0.988
normalized growth (locus YCL011C, strain gbp2, stronger effect = lower value): 0.996
normalized growth (locus YCL016C, strain dcc1, stronger effect = lower value): 0.99
normalized growth (locus YCL029C, strain bik1, stronger effect = lower value): 0.96
normalized growth (locus YCL061C, strain MRC1, stronger effect = lower value): 1.01
normalized growth (locus YCL069W, strain vba3, stronger effect = lower value): 0.995
normalized growth (locus YCR088W, strain abp1, stronger effect = lower value): 1
normalized growth (locus YDL005C, strain med2, stronger effect = lower value): 0.996
normalized growth (locus YDL035C, strain GPR1, stronger effect = lower value): 0.945
normalized growth (locus YDL040C, strain nat1, stronger effect = lower value): 0.996
normalized growth (locus YDL074C, strain BRE1, stronger effect = lower value): 0.926
normalized growth (locus YDL101C, strain DUN1, stronger effect = lower value): 0.967
normalized growth (locus YDL185W, strain tfp1, stronger effect = lower value): 0.966
normalized growth (locus YDL192W, strain arf1, stronger effect = lower value): 0.94
normalized growth (locus YDR001C, strain nth1, stronger effect = lower value): 0.992
normalized growth (locus YDR069C, strain doa4, stronger effect = lower value): 0.976
normalized growth (locus YDR101C, strain arx1, stronger effect = lower value): 0.93
normalized growth (locus YDR137W, strain rgp1, stronger effect = lower value): 0.843 (active)
normalized growth (locus YDR159W, strain sac3, stronger effect = lower value): 0.954
normalized growth (locus YDR162C, strain NBP2, stronger effect = lower value): 0.953
normalized growth (locus YDR195W, strain ref2): 1.03
normalized growth (locus YDR297W, strain sur2, stronger effect = lower value): 0.983
normalized growth (locus YDR318W, strain mcm21, stronger effect = lower value): 0.969
normalized growth (locus YDR334W, strain swr1, stronger effect = lower value): 1
normalized growth (locus YDR335W, strain msn5, stronger effect = lower value): 1
normalized growth (locus YDR388W, stronger effect = lower value): 0.982
normalized growth (locus YDR392W, strain spt3, stronger effect = lower value): 0.982
normalized growth (locus YDR502C, strain sam2, stronger effect = lower value): 0.983
normalized growth (locus YEL003W, strain gim4, stronger effect = lower value): 0.994
normalized growth (locus YEL037C, strain rad23, stronger effect = lower value): 1
normalized growth (locus YEL061C, strain CIN8 (second series), stronger effect = lower value): 0.997
normalized growth (locus YEL061C, strain CIN8, stronger effect = lower value): 0.971
normalized growth (locus YER015W, strain faa2, stronger effect = lower value): 0.982
normalized growth (locus YER016W, strain bim1, stronger effect = lower value): 0.985
normalized growth (locus YER110C, stronger effect = lower value): 0.959
normalized growth (locus YER111C, strain swi4, stronger effect = lower value): 1
normalized growth (locus YER155C, strain BEM2 (second series), stronger effect = lower value): 1.01
normalized growth (locus YER155C, strain BEM2, stronger effect = lower value): 0.998
normalized growth (locus YER167W, strain BCK2, stronger effect = lower value): 0.959
normalized growth (locus YFR010W, strain ubp6, stronger effect = lower value): 1.01
normalized growth (locus YGL078C, strain dbp3, stronger effect = lower value): 1.02
normalized growth (locus YGL086W, strain mad1, stronger effect = lower value): 0.979
normalized growth (locus YGL167C, strain pmr1, stronger effect = lower value): 0.991
normalized growth (locus YGL173C, strain kem1, stronger effect = lower value): 0.994
normalized growth (locus YGL227W, strain vid30, stronger effect = lower value): 0.994
normalized growth (locus YGL240W, strain doc1, stronger effect = lower value): 0.99
normalized growth (locus YGL248W, strain PDE1, stronger effect = lower value): 0.974
normalized growth (locus YGL253W, strain hxk2, stronger effect = lower value): 0.994
normalized growth (locus YGR078C, strain PAC10, stronger effect = lower value): 0.981
normalized growth (locus YGR135W, strain pre9, stronger effect = lower value): 1.03
normalized growth (locus YGR252W, strain gcn5, stronger effect = lower value): 0.966
normalized growth (locus YHR013C, strain ard1, stronger effect = lower value): 0.968
normalized growth (locus YHR027C, strain rpn1, stronger effect = lower value): 0.979
normalized growth (locus YHR030C, strain SLT2, stronger effect = lower value): 0.98
normalized growth (locus YHR079C, strain IRE1 (second series), stronger effect = lower value): 0.975
normalized growth (locus YHR094C, strain hxt1, stronger effect = lower value): 0.967
normalized growth (locus YHR129C, strain ARP1, stronger effect = lower value): 0.98
normalized growth (locus YHR142W, strain chs7, stronger effect = lower value): 0.999
normalized growth (locus YHR200W, strain rpn10, stronger effect = lower value): 0.986
normalized growth (locus YIL066C, strain RNR3, stronger effect = lower value): 0.904
normalized growth (locus YIL073C, strain SPO22, stronger effect = lower value): 1.01
normalized growth (locus YIL125W, strain kgd1, stronger effect = lower value): 0.968
normalized growth (locus YIR030C, strain dcg1, stronger effect = lower value): 0.969
normalized growth (locus YJL092W, strain hpr5, stronger effect = lower value): 0.999
normalized growth (locus YJL095W, strain BCK1 (second series), stronger effect = lower value): 0.985
normalized growth (locus YJL095W, strain BCK1, stronger effect = lower value): 0.981
normalized growth (locus YJL115W, strain asf1, stronger effect = lower value): 0.994
normalized growth (locus YJL129C, strain trk1, stronger effect = lower value): 0.976
normalized growth (locus YJL134W, strain LCB3, stronger effect = lower value): 0.975
normalized growth (locus YJL154C, strain vps35, stronger effect = lower value): 0.996
normalized growth (locus YJL164C, strain tpk1, stronger effect = lower value): 0.991
normalized growth (locus YJL166W, strain qcr8, stronger effect = lower value): 0.992
normalized growth (locus YJL168C, strain set2, stronger effect = lower value): 0.98
normalized growth (locus YJL187C, strain SWE1 (second series), stronger effect = lower value): 0.977
normalized growth (locus YJL187C, strain SWE1, stronger effect = lower value): 0.997
normalized growth (locus YJR043C, strain POL32, stronger effect = lower value): 0.981
normalized growth (locus YKL009W, strain mrt4, stronger effect = lower value): 1.02
normalized growth (locus YKL068W, stronger effect = lower value): 0.993
normalized growth (locus YKL085W, strain MDH1 (second series), stronger effect = lower value): 1
normalized growth (locus YKL085W, strain MDH1, stronger effect = lower value): 1
normalized growth (locus YKL160W, strain elf1, stronger effect = lower value): 0.987
normalized growth (locus YKL190W, strain CNB1, stronger effect = lower value): 0.975
normalized growth (locus YKR001C, strain vps1, stronger effect = lower value): 0.996
normalized growth (locus YKR026C, strain gcn3, stronger effect = lower value): 0.989
normalized growth (locus YKR091W, strain srl3, stronger effect = lower value): 0.994
normalized growth (locus YLL001W, strain dnm1, stronger effect = lower value): 1.01
normalized growth (locus YLL026W, stronger effect = lower value): 0.984
normalized growth (locus YLL041C, strain sdh2, stronger effect = lower value): 1
normalized growth (locus YLR027C, strain aat2, stronger effect = lower value): 0.984
normalized growth (locus YLR039C, strain RIC1, stronger effect = lower value): 0.863
normalized growth (locus YLR058C, strain SHM2, stronger effect = lower value): 0.949
normalized growth (locus YLR102C, strain apc9, stronger effect = lower value): 0.972
normalized growth (locus YLR221C, strain rsa3, stronger effect = lower value): 1
normalized growth (locus YLR258W, strain gsy2, stronger effect = lower value): 0.988
normalized growth (locus YLR262C, strain YPT6 (second series), stronger effect = lower value): 0.905
normalized growth (locus YLR262C, strain YPT6, stronger effect = lower value): 0.857
normalized growth (locus YLR268W, strain sec22, stronger effect = lower value): 0.911
normalized growth (locus YLR320W, strain mms22, stronger effect = lower value): 0.988
normalized growth (locus YLR342W, strain FKS1 (second series), stronger effect = lower value): 0.915
normalized growth (locus YLR342W, strain FKS1, stronger effect = lower value): 1.01
normalized growth (locus YLR357W, strain rsc2, stronger effect = lower value): 1.01
normalized growth (locus YLR370C, strain arc18, stronger effect = lower value): 0.992
normalized growth (locus YLR371W, strain rom2, stronger effect = lower value): 0.901 (active)
normalized growth (locus YLR384C, strain iki3, stronger effect = lower value): 1
normalized growth (locus YLR418C, strain cdc73, stronger effect = lower value): 0.952
normalized growth (locus YML016C, strain PPZ1, stronger effect = lower value): 0.951
normalized growth (locus YML032C, strain rad52, stronger effect = lower value): 0.936
normalized growth (locus YML120C, strain ndi1, stronger effect = lower value): 0.99
normalized growth (locus YML124C, strain tub3, stronger effect = lower value): 0.973
normalized growth (locus YMR058W, strain fet3, stronger effect = lower value): 1.01
normalized growth (locus YMR078C, strain ctf18, stronger effect = lower value): 0.974
normalized growth (locus YMR125W, strain sto1, stronger effect = lower value): 0.995
normalized growth (locus YMR129W, stronger effect = lower value): 0.99
normalized growth (locus YMR205C, strain PFK2, stronger effect = lower value): 1.01
normalized growth (locus YMR223W, strain ubp8, stronger effect = lower value): 0.984
normalized growth (locus YMR231W, strain pep5, stronger effect = lower value): 1.01
normalized growth (locus YMR263W, strain SAP30, stronger effect = lower value): 0.975
normalized growth (locus YMR307W, strain GAS1, stronger effect = lower value): 0.865
normalized growth (locus YNL067W, strain RPL9B, stronger effect = lower value): 1.02
normalized growth (locus YNL071W, strain lat1, stronger effect = lower value): 0.999
normalized growth (locus YNL153C, strain GIM3, stronger effect = lower value): 0.981
normalized growth (locus YNL209W, strain ssb2, stronger effect = lower value): 0.984
normalized growth (locus YNL233W, strain BNI4, stronger effect = lower value): 0.984
normalized growth (locus YNL248C, strain rpa49, stronger effect = lower value): 0.983
normalized growth (locus YNL250W, strain rad50, stronger effect = lower value): 1
normalized growth (locus YNL271C, strain bni1, stronger effect = lower value): 0.963
normalized growth (locus YNL298W, strain CLA4, stronger effect = lower value): 0.97
normalized growth (locus YNL307C, strain MCK1, stronger effect = lower value): 0.961
normalized growth (locus YNL322C, strain KRE1 (second series), stronger effect = lower value): 0.989
normalized growth (locus YNR049C, strain mso1, stronger effect = lower value): 1
normalized growth (locus YNR052C, strain pop2, stronger effect = lower value): 0.977
normalized growth (locus YOL006C, strain TOP1, stronger effect = lower value): 0.813
normalized growth (locus YOL012C, strain htz1): 1.08
normalized growth (locus YOL147C, strain pex11, stronger effect = lower value): 0.971
normalized growth (locus YOR001W, strain rrp6, stronger effect = lower value): 1
normalized growth (locus YOR061W, strain CKA2, stronger effect = lower value): 0.924
normalized growth (locus YOR069W, strain VPS5, stronger effect = lower value): 0.981
normalized growth (locus YOR070C, strain gyp1, stronger effect = lower value): 1
normalized growth (locus YOR080W, strain dia2, stronger effect = lower value): 1
normalized growth (locus YOR083W, strain WHI5, stronger effect = lower value): 0.999
normalized growth (locus YOR106W, strain vam3, stronger effect = lower value): 1
normalized growth (locus YOR136W, strain idh2, stronger effect = lower value): 0.981
normalized growth (locus YOR144C, strain elg1, stronger effect = lower value): 0.973
normalized growth (locus YOR184W, strain ser1, stronger effect = lower value): 0.922
normalized growth (locus YOR265W, strain rbl2, stronger effect = lower value): 1
normalized growth (locus YOR270C, strain vph1, stronger effect = lower value): 0.833
normalized growth (locus YOR290C, strain snf2, stronger effect = lower value): 0.974
normalized growth (locus YOR316C, strain cot1, stronger effect = lower value): 0.965
normalized growth (locus YPL051W, strain arl3, stronger effect = lower value): 0.987
normalized growth (locus YPL055C, strain LGE1, stronger effect = lower value): 0.884
normalized growth (locus YPL078C, strain atp4, stronger effect = lower value): 1
normalized growth (locus YPL106C, strain sse1, stronger effect = lower value): 1
normalized growth (locus YPL240C, strain hsp82, stronger effect = lower value): 0.999
normalized growth (locus YPR119W, strain clb2, stronger effect = lower value): 0.985
normalized growth (locus YPR141C, strain kar3, stronger effect = lower value): 0.972
normalized growth (locus YPR163C, strain tif3, stronger effect = lower value): 0.956
normalized growth (locus YPR167C, strain met16, stronger effect = lower value): 0.986
normalized growth (strain wtn01, stronger effect = lower value): 0.936
